Data published in PubChem BioAssay (NCI).
This is part of a sample that, as a whole, favours compounds with a hit. Of some 79,000 tested, about 15% had one in any assay. The source made the active and inactive calls. Rule as the data show it: active = growth inhibition above about 70%; inactive = the rest.

Tests used:
[1] = NCI Yeast Anticancer Drug Screen. Data for the rad52 strain (AID 147);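 also: 0% = growth of vehicle-treated control cultures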; conditions: S. cerevisiae rad52 mutant growth inhibition, hits give high values
Procedure, shortened: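 Compounds are applied to a genetically defined yeast strain lacking normal DNA damage repair, and inhibition of growth is expressed relative to cultures given vehicle only.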

[2] = NCI Yeast Anticancer Drug Screen. Data for the wt1 strain (AID 149);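 also: 0% = growth of vehicle-treated wt1 cultures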; conditions: S. cerevisiae wt1 strain (SPY 50644) growth inhibition, hits give high values
Procedure, shortened: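 wt1 yeast, compound-treated; % growth inhibition vs vehicle control.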

[3] = NCI Yeast Anticancer Drug Screen. Data for the mgt1 strain (AID 153); conditions: S. cerevisiae mgt1 mutant growth inhibition, hits give high values
Procedure, shortened: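 Strain: mgt1 yeast, one of a set carrying defined DNA damage repair or cell cycle control alterations. Compound-treated growth compared with vehicle.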

[4] = NCI Yeast Anticancer Drug Screen. Data for the rad50 strain (AID 155);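 also: 0% = growth of vehicle-only cultures of the same strain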; conditions: S. cerevisiae rad50 strain growth inhibition, hits give high values
Procedure, shortened: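 Genetically altered yeast (DNA repair pathway); compound treatment; growth inhibition vs vehicle ctrl.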

[5] = NCI Yeast Anticancer Drug Screen. Data for the mec2-1 strain (AID 157); conditions: S. cerevisiae mec2-1 strain, hits give high values
Procedure, shortened: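 Strain: mec2-1 (DNA repair/cell cycle alteration). Compound exposure, then growth measured; inhibition expressed relative to vehicle.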

[6] = NCI Yeast Anticancer Drug Screen. Data for the rad14 strain (AID 159);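 also: 0% = growth of vehicle-treated control cultures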; conditions: S. cerevisiae rad14 strain growth inhibition, hits give high values
Procedure, shortened: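 Test compounds were applied to a repair-deficient yeast strain. Its growth was then compared with that of cultures given vehicle alone, and inhibition was expressed relative to those controls.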

[7] = NCI Yeast Anticancer Drug Screen. Data for the sgs1 mgt1 strain (AID 161);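 also: 0% = growth of cultures given vehicle only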; conditions: S. cerevisiae sgs1 mgt1 strain, hits give high values
Procedure, shortened: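 Test agents were incubated with a DNA-repair-mutant yeast strain. Growth was then read and compared against vehicle-treated controls.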

[8] = NCI Yeast Anticancer Drug Screen. Data for the CLN2oe strain (AID 163);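 also: 0% = growth of vehicle-only control cultures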; conditions: S. cerevisiae CLN2oe strain, hits give high values
Procedure, shortened: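 Growth of a genetically modified yeast strain is measured after compound exposure and compared with cultures given vehicle alone.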

[9] = NCI Yeast Anticancer Drug Screen. Data for the bub3 strain (AID 167); conditions: S. cerevisiae bub3 mutant strain, hits give high values
Procedure, shortened: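 Yeast carrying a defined mutation is treated with each compound, and growth is compared with that of vehicle-exposed cells to give inhibition.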

[10] = NCI Yeast Anticancer Drug Screen. Data for the mlh1 strain (AID 171);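 also: 0% = growth of vehicle-treated control cultures of the same strain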; conditions: S. cerevisiae mlh1 strain growth inhibition, hits give high values
Procedure, shortened: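 Growth of the mutant yeast strain after compound exposure, expressed as inhibition relative to vehicle-only controls.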

[11] = NCI Yeast Anticancer Drug Screen. Data for the sgs1 strain (AID 173);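 also: 0% = growth of vehicle-only control cultures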; conditions: S. cerevisiae sgs1 mutant, hits give high values
Procedure, shortened: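 Growth of a yeast strain bearing a defined genetic alteration is measured after compound treatment. Inhibition is expressed relative to vehicle-only controls.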

[12] = NCI Yeast Anticancer Drug Screen. Data for the mlh1 rad18 strain (AID 175); conditions: S. cerevisiae mlh1 rad18 strain growth inhibition, hits give high values
Procedure, shortened: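 Read-out is yeast growth inhibition, calculated against vehicle-only controls. The compound was applied to a strain engineered with DNA damage repair alterations.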

[13] = NCI Yeast Anticancer Drug Screen. Data for the rad18 strain (AID 177); conditions: S. cerevisiae rad18 mutant growth inhibition, hits give high values
Procedure, shortened: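 Growth of the mutant yeast strain after compound exposure, normalised to vehicle-only cultures.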

[14] = at 5.0 µM (retest, dose inferred, filed as 0.5)
[15] = at 50.0 µM (retest, dose inferred, filed as 5.0)

Measured: growth inhibition

CC(C)c1cc(C(C)C)c(O)c(C([O-])[O-])c1.CC(C)c1cc(C(C)C)c(O)c(C([O-])[O-])c1.CC(C)c1cc(C(C)C)c(O)c(C([OH2+])[OH2+])c1.CC(C)c1cc(C(C)C)c(O)c(C([OH2+])[OH2+])c1.[Cu+2].[Cu+2].[OH3+].[OH3+]
active: [1]; at 100.0 µM 92% | [3]; at 100.0 µM 91% | [4]; at 100.0 µM 94% | [5]; at 100.0 µM 76% | [6]; at 100.0 µM 93% | [8]; at 100.0 µM 83% | [9]; at 50.0 µM 96.7% | [9]; at 100.0 µM 70% | [10]; at 100.0 µM 93% | [11]; at 33.0 µM 78% | [11]; at 100.0 µM 93% | [13]; at 100.0 µM 87%
inactive: [1]; at 1.2 µM 5% | [1]; at 3.7 µM 12% | [1]; at 11.0 µM 26% | [1]; at 33.0 µM 61% | [2]; at 1.2 µM -2% | [2]; at 3.7 µM 4% | [2]; at 11.0 µM 20% | [2]; at 33.0 µM 35% | [2]; at 100.0 µM 67% | [3]; at 1.2 µM -2% | [3]; at 3.7 µM 6% | [3]; at 11.0 µM 18% | [3]; at 33.0 µM 56% | [4]; at 1.2 µM 5% | [4]; at 3.7 µM 8% | [4]; [14] 5% | [4]; at 11.0 µM 21% | [4]; at 33.0 µM 65% | [4]; [15] 31% | [4]; at 50.0 µM 39.8% | [5]; at 1.2 µM 7% | [5]; at 3.7 µM 18% | [5]; [14] 1% | [5]; at 11.0 µM 36% | [5]; at 33.0 µM 52% | [5]; [15] 27% | [5]; at 50.0 µM 38.1% | [6]; at 1.2 µM 5% | [6]; at 3.7 µM 14% | [6]; at 11.0 µM 29% | [6]; at 33.0 µM 64% | [7]; [14] -9% | [7]; [15] 40% | [7]; at 50.0 µM 43% | [8]; at 1.2 µM 3% | [8]; at 3.7 µM 9% | [8]; at 11.0 µM 34% | [8]; at 33.0 µM 58% | [9]; at 1.2 µM 1% | [9]; at 3.7 µM 9% | [9]; [14] 4% | [9]; at 11.0 µM 19% | [9]; at 33.0 µM 47% | [9]; [15] 1% | [10]; at 1.2 µM 2% | [10]; at 3.7 µM 15% | [10]; at 11.0 µM 29% | [10]; at 33.0 µM 60% | [11]; at 1.2 µM -11% | [11]; at 3.7 µM -19% | [11]; at 11.0 µM 27% | [12]; [14] -12% | [12]; [15] 59% | [12]; at 50.0 µM 38.2% | [13]; at 1.2 µM 2% | [13]; at 3.7 µM 10% | [13]; at 11.0 µM 34% | [13]; at 33.0 µM 57%
